# From PubChem BioAssay AID1342 (University of Pittsburgh Molecular Library Screening Center, 2008)
# Unmarked numbers belong to inactive results. The rule behind the calls is not given here.
# Assay: fluorescence polarization artefacts, biochemical, 57K campaign, artefact control, dose response (AID 1342)
# Conditions: PKD fluorescence polarization interference counter-screen
smiles,measurement,value
C/C(=N\Nc1ncc(Cl)cc1Cl)c1ccccn1,IC50,16.7 µM
